Hits are enriched below; roughly 3.7% of the tested compounds scored in any of these assays.
tim23-1 inh – growth inhibitors of tim23-1 mutant yeast. S. cerevisiae tim23-1 growth, BacTiter-Glo luminescence, 24 h. inhibition, % at 20 µM. actives 1.3% (n = 330,000). AID 463212;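 active means growth inhibition of the mutant yeast at or above 50%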;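 further: temperature-sensitive mutant grown at 25 °C; plate controls were DMSO-treated mutant yeast for no effect and medium wells lacking yeast for full effect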
tim10-1 inh – growth inhibitors of tim10-1 mutant yeast. S. cerevisiae tim10-1 ts strain growth, BacTiter-Glo, 24 h. inhibition, % at 20 µM. actives 2.2% (n = 330,000). AID 463190;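 active means inhibition of at least 40%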;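 further: mutant grown at 25 °C; 0% = DMSO wells with yeast and 100% = wells holding no yeast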
PfHsp90 set2 – reduces growth (ATP signal) of yeast expressing P. falciparum Hsp90; S. cerevisiae expressing PfHsp90, BacTiter-Glo ATP, 48 h; yeast lacking PDR1 and PDR3 efflux regulators; inhibition, % at 9.4 µM; actives 0.32% (n = 310,000);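 active means every replicate shows inhibition above about 80%, whatever the replicate mean, limit read from the data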;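 further: 0% = DMSO neutral controls and 100% = 20 µM radicicol positive controls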
TIM10 inh – inhibits growth of TIM10 yeast strain | AID 463195 | actives 1.4% (n = 330,000) | inhibition, % at 10 µM | S. cerevisiae TIM10 strain growth, BacTiter-Glo luminescence, 24 h;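 active means inhibition of 40% or more at the single tested concentration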;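 further: wild-type TIM10 isogenic control strain grown at permissive 25 °C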
Rce1 inh – blocks yeast Ras-converting enzyme | Q03530 | yeast membranes, quenched prenylated peptide cleavage fluorescence | calls only | actives 0.27% (n = 290,000) | AID 2563;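 active means fall in fluorescence gain of 50% or more versus controls, with final raw signal at or below 3038400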;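 further: plate controls were neutral control wells for no effect and wells lacking membranes for full effect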
Target sequence (Q03530 whole entry, looked up): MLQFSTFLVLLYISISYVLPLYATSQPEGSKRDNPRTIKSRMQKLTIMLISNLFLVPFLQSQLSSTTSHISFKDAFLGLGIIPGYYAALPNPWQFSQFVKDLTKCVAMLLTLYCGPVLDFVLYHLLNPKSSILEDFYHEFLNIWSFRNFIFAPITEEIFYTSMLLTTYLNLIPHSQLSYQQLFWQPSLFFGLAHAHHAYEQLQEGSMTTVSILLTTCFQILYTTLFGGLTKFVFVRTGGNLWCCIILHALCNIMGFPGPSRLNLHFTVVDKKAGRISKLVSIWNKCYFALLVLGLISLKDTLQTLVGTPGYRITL
tim10-1 confirm – tim10-1 yeast growth inhibition, confirmed | actives 56% (n = 7,400) | shares compounds with tim10-1 inh | S. cerevisiae tim10-1 ts strain growth, BacTiter-Glo, 24 h | AID 463213 | inhibition, % at 20 µM;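 active means inhibition of yeast growth at or above a set limit in either of two repeat tests at 20 µM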;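 further: tim10-1 mutant grown at permissive 25 °C to find synthetic lethal compounds; 0% = DMSO yeast wells and 100% = medium wells without yeast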
Starred values were filed as active, the others as inactive; i = inactive; ? = inconclusive; . = no result shown.

SMILES | tim23-1 inh | tim10-1 inh | PfHsp90 set2 | TIM10 inh | Rce1 inh | tim10-1 confirm
CCOc1cc(/C=C2\SC(=S)N(Nc3ccccc3)C2=O)ccc1O | 30 | 24 | 20 | 18 | i | .
Cc1ccc(-c2csc3ncnc(N4CCN(c5ccccc5O)CC4)c23)cc1 | 44 | 44* | -19 | -7 | i | 5
Cc1nc(Cl)sc1C(=O)Nc1cccc(Cl)c1C | 23 | 26 | -8 | -28 | i | .
CCN1CCSc2ccc(C(=O)NCc3cccc(Br)c3)cc21 | 46 | 41* | -16 | 11 | i | 35*
Cn1ccnc1SCC(=O)c1cccc(C(F)(F)F)c1 | 25 | 10 | -10 | -6 | i | .
COc1cc2ccccc2cc1C(=O)N(CCN(C)C)c1nc2c(OC)ccc(OC)c2s1 | 21 | 46* | 0 | 25 | i | 15
Cc1cc(C)n(C(C)CNS(=O)(=O)c2ccc(Cl)cc2)n1 (configuration not stated) | 8 | 14 | -15 | 7 | i | .
CN(Cc1ccccc1)C(=O)CSc1nc2c(c(C(F)(F)F)n1)CCc1ccccc1-2 | 22 | 44* | -136 | 4 | i | 21
Cc1ccnc(SCc2cc(=O)c(OC(=O)c3ccc(Br)o3)co2)n1 | 38 | 46* | 10 | 37 | i | 29*
Cc1ccc(-c2cc(-c3ccccc3)[nH]c(=S)c2C#N)cc1 | 36 | 54* | 13 | 2 | i | 26
Cc1cc(C(F)(F)F)cc(NNC(=O)NC(=O)c2c(F)cccc2Cl)n1 | 22 | 14 | 10 | 12 | i | .
O=C(CCNc1cc(Cl)cc(Cl)c1)c1cccs1 | 42 | 46* | -38 | 35 | i | 19
N#C/C(=C\c1cccnc1)c1nc2c(s1)CCCC2 | 13 | 43* | -10 | 20 | i | 32*
N=c1occ(C(=O)c2cc(F)ccc2O)cc1C(=O)NC1CCCCC1 | 3 | -11 | 8 | -9 | i | .
COc1ccc(-c2oc3cccnc3c2/C=C/c2ccc(OC)c(OC)c2)cc1 | 37 | 41* | -9 | 18 | ? | 14
Cc1cc2c(=O)oc(-c3ccc(Br)cc3)nc2s1 | 15 | 21 | 7 | 5 | i | .
Cc1ccc2cccc(OCc3ccc(Br)cc3)c2n1 | 39 | 44* | 3 | 40 | i | 17
CCCCCCCCOC(=O)c1ccc(N)cc1 | 7 | 45* | -9 | 8 | i | 24
Cn1nnnc1Sc1ncnc2scc(-c3ccc(-c4ccccc4)cc3)c12 | 38 | 15 | -12 | 6 | . | .
Cc1cc(C)cc(NC(=O)CN2CCCN(S(=O)(=O)c3ccc(Br)s3)CC2)c1 | 31 | 44* | 22 | 29 | i | 24
O=C(CCc1ccccc1)Nc1ccccc1[N+](=O)[O-] | 11 | 10 | 5 | 11 | i | .
CN(C)c1ccc(C(=O)/C=C/c2ccc(Br)cc2)cc1 | 29 | 26 | 15 | 14 | i | .
CCN(CC)CCCCN1c2ccccc2Sc2ccccc21 | 14 | 41* | 19 | 12 | i | 27
CC(C)NC(=O)c1cc(-c2ccco2)nn1-c1ccc(Cl)cc1 | 37 | 44* | -12 | -1 | i | 22
COc1ccc(COC(=O)CCS(=O)(=O)c2ccc(C)cc2)cc1F | 17 | 27 | -35 | 2 | i | .
SMILES | tim23-1 inh | tim10-1 inh | PfHsp90 set2 | TIM10 inh | Rce1 inh | tim10-1 confirm
CCCc1ccc(-c2c(C)sc(N)c2C#N)cc1 | 32 | 68* | -29 | 35 | i | 49*
O=C(CSc1ccc2nnc(-c3cccc(F)c3)n2n1)N1CCCc2ccccc21 | 10 | 31 | 16 | 9 | i | .
CCC(C)(C)C(=O)Nc1ncc(S(=O)(=O)c2ccc([N+](=O)[O-])cc2)s1 | 16 | 42* | 0 | 16 | i | 27
COc1ccc(-c2cc(C(F)(F)F)n3nc(C(=O)Nc4c(C)n(C)n(-c5ccccc5)c4=O)cc3n2)cc1 | . | . | 5 | . | . | .
COc1ccc(C2=CC(=O)C[C@H](c3ccc(OC)c(OC)c3)C2)cn1 | 8 | 9 | 10 | 10 | . | .
Cc1ccc(-c2cc(C)nc3ncnn23)cc1 | 17 | 23 | -7 | 11 | i | .
NNC(=O)c1ccc(Cn2cc(Cl)cn2)o1 | 3 | 14 | -5 | 3 | i | .
CCOC(=O)C1=C(CC)OC(N)=C(C#N)C1c1ccc(OC)c(OC)c1OC (configuration not stated) | 23 | 8 | -12 | 8 | i | .
Cc1cc(=O)oc2cc(OC(=O)CCCCCN3C(=O)c4ccccc4C3=O)ccc12 | 40 | 49* | 22 | 26 | i | 43*
CCc1ccc(/C=C2/C(=O)N(C)C(=S)N2CC(=O)OC)s1 | 46 | 43* | -7 | 39 | i | 44*
O=C(COC(=O)C1(c2ccc(Cl)cc2)CCCC1)Nc1ncc(C(F)(F)F)cc1Cl | 24 | 42* | -20 | 10 | i | 10
CC(C)=CCC/C(C)=C/CC/C(C)=C/CC/C(C)=C/CC1=C(C)C(=O)c2ccccc2C1=O | 32 | 26 | -21 | 16 | i | .
Cc1ccc(-c2csc(NC(=O)CN3CC(C)OC(C)C3)n2)cc1 (configuration not stated) | 41 | 40* | 5 | 26 | i | 34*
CC1CC(C)CN(S(=O)(=O)c2ccc(C(=O)Nc3nnc(C4CC4)o3)cc2)C1 (configuration not stated) | 45 | 47* | 0 | 27 | i | 10
Cc1noc(C)c1C(=O)N1CCC2(CC1)Oc1ccc(F)cc1C(=O)C21CC(c2ccc(Cl)cc2)=NO1 (configuration not stated) | -10 | 25 | . | -13 | i | .
CCOc1ccc(CN(C)C(=O)CCl)cc1 | 21 | 11 | -5 | 8 | i | .
O=C(C1CCC(=O)N1C1CCCCC1)N1CCN(c2ccc(F)cc2)CC1 (configuration not stated) | -4 | -27 | . | -10 | i | .
Cc1ccc(S(=O)(=O)CC(CN2CCOCC2)N2CCOCC2)cc1 (configuration not stated) | -5 | 15 | 15 | 12 | i | .
COCC(=O)N1CCC2CC1c1c(-c3ccc(C(F)(F)F)cc3)cccc12 (configuration not stated) | . | . | -25 | . | . | .
NC(=O)COC(=O)C(Cc1ccccc1)NS(=O)(=O)c1ccccc1F (configuration not stated) | 23 | 10 | 66 | -16 | i | .
CCCc1ccc2oc(C(=O)N(Cc3nccn3C)C(C)C)c(C)c2c1 | 29 | 43* | 9 | 19 | i | -17
CCOc1cccc(/C=N/NC(=S)Nc2ccccc2[N+](=O)[O-])c1O | 8 | 46* | 0 | -3 | i | 24
Cc1ccc(SCCN2CCC(C(C)(C)C)CCC2=O)cc1 (configuration not stated) | 38 | 45* | -2 | 21 | i | 30
O=C(CSc1nc2c(c(=O)[nH]1)CCC2)Nc1cccc(F)c1 | -2 | 4 | 16 | 10 | i | .
O=c1[nH]c(NNC(=S)NCc2ccccc2)nc2c1C1(CCCCC1)Cc1ccccc1-2 | 21 | 43* | . | 32 | i | 30
O=[N+]([O-])c1cc(/C=N\O)ccc1Oc1ccc(F)cc1 | 42 | 46* | 9 | 15 | i | 20

Screening results from PubChem BioAssay.
